In the library only some 1.1% were active in any assay of this set; here they are far more common.
RGS4 inh – inhibitors of human regulator of G protein signaling 4; Transcreener GDP fluorescence polarization, RGS4-accelerated GTP hydrolysis; Potency, µM (doses to about 114 µM), for the others: top-dose activity change, negative = inhibition, actives largely listed as inhibitors; 390,000 compounds, 0.039% hits; AID 504845; note: potency is the fitted concentration of half-maximal effect; % is set by controls: 0 for no effect and ±100 for the full control effect; nearly all actives have a fitted effect of over 75% in size
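MLSMR compounds (23 nl, pin-transferred) preincubated 10 min at room temperature with a 500nM (2x) first reagent, then RGS4 at 900nM (2x) plus Transcreener GDP mix added; fluorescence polarization (620/688 nm) read before and after 90 min at 30 °C.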
PTHR1 agonist – PTHR1 (human) receptor agonism. Potency, µM (series often up to 115 µM), without a hit: top-dose activation, hits mostly activators. HEK293 GP2 PTHR1 cells, GloSensor cAMP luminescence, 1 h. 410,000 compounds, 0.075% hits. AID 743266. Q03431; note: potency is the fitted concentration of half-maximal effect; nearly all actives have a fitted effect of over 55% in size
Target sequence (Q03431 whole entry, looked up): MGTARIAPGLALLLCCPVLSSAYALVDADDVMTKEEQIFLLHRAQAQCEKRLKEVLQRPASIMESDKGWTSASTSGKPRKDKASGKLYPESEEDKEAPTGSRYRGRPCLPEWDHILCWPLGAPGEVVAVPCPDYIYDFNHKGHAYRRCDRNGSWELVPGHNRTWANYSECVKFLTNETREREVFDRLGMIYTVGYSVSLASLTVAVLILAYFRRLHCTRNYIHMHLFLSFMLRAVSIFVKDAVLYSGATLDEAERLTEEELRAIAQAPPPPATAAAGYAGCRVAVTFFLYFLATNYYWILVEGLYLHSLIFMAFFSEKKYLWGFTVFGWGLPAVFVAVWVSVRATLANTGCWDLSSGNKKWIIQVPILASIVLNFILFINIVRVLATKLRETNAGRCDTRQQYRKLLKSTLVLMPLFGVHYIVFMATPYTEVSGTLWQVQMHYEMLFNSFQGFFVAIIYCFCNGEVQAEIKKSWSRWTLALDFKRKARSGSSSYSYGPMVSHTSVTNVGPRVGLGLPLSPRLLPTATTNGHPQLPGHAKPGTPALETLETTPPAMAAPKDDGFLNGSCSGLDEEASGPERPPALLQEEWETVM
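HEK-293-derived GP2 cells expressing PTHR1 and a GloSensor cAMP reporter, 3,000/well, plated overnight, given luciferin plus IBMX (each 0.5 mM as added) for 1 h at 37 °C, then compound for 1 h at 37 °C. Luminescence was read after 15 min at room temperature.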
BRCA1 expr up – increases BRCA1 expression; AID 624202; Potency, µM (series often up to 46.1 µM), for inactives: at the highest dose activation, most hits filed as activators; MCF7-BRCA1-FFLuc reporter, luminescence, 48 h; response scale: scaled: vehicle 0%, 10 µM genistein 100%; 380,000 compounds, 1.1% hits; note: potency is the fitted concentration of half-maximal effect; nearly all actives have a fitted effect of over 80% in size
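Quantitative HTS in MCF7 cells stably reporting BRCA1 expression via firefly luciferase. Compound treatment lasts 48 h at 37 °C in phenol-red free MEM. Activation is expressed relative to genistein at 10 microM and DMSO.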
p53 reactivation – mutant p53 re-activation in reporter cells. H1299 p53-A138V BP100-luciferase reporter, luminescence, 24 h. Potency, µM (titrated, usually from 92.2 µM), without a hit: top-dose activity change, positive = activation, most hits filed as activators. 320,000 compounds, 0.063% hits. AID 504706; note: potency is the fitted concentration of half-maximal effect; % of control where 0% means no effect; nearly all actives have a fitted effect of over 45% in size
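p53-null H1299 cells stably carrying temperature-sensitive p53-A138V and a BP100-luciferase reporter were pinned with compounds (4-point, 1:5 series) and held 24 hrs at 37 deg C. Luminescence was read 10 min after detection reagent.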
LDHA block – inhibitors of human lactate dehydrogenase A. purified LDHA, NADH/diaphorase-resazurin fluorescence; stronger effect = lower value. P00338. AID 1347041. activity change, % (values are at about 110 or 230 µM). 480,000 compounds, 0.15% hits; in the data active = activity change below about -30%; inconclusive = mostly about -25% to -30%;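 note: plate controls were DMSO wells for no effect and wells without enzyme for full effect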
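Human LDH5 at 2 nM final in Tris HCl pH 7.4 with 0.06 mM NADH and 0.2 mM pyruvate, reacted 5 minutes at room temperature. Remaining NADH coupled via diaphorase/resazurin; resorufin fluorescence read at 0 and 20 minutes, normalized to enzyme-free and DMSO wells.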
Active calls of the source: *; i = inactive; ? = inconclusive; . = not tested or not shown; [ ] = another dose, or the depositor's remark. Unless noted, calls come from the whole dose curve; as a rule, active = well fitted curve in the direction sought with a large enough effect; inconclusive = small, poorly fitted or top-dose-only effect, or another doubt; inactive = no such curve, though single readings can be large; an effect the other way counts as inactive or inconclusive.

SMILES	RGS4 inh	PTHR1 agonist	BRCA1 expr up	p53 reactivation	LDHA block
Cc1ccc(-n2nnc3ccccc3c2=O)cc1C	-8%	-8%	4.5µM*	?	-6
COc1ccc(CCNC(=O)c2nc(-c3cccs3)no2)cc1OC	-4%	-41%	-11%	-6%	-5
CC(C)(C)C(=O)O/N=C(\N)c1ccc(-c2csnn2)cc1	-31%	-19%	0%	21%	-5
Cc1ccc(OCCOCCN2CCN(C)CC2)c(C(C)(C)C)c1	-10%	-15%	-4%	19%	-32*
Cc1nc(-c2ccc(F)cc2)sc1C(=O)NC1C=CS(=O)(=O)C1 (configuration not stated)	.	.	.	.	-6
COc1ccc(NC(=S)NC(=O)c2ccccc2)cn1	-28%	-8%	11µM*	.	-9
CC1CCN(S(=O)(=O)c2cccc(C(=O)NCc3cccs3)c2)CC1	2%	-18%[57.5 µM]	0%	0%	1
Cc1nn(C)c(C)c1CNCc1cccnc1N1CCOCC1	.	.	.	.	-38*
COc1cc(COc2cc(N)c(Cl)cc2C(=O)CCC2CCN(CCNS(C)(=O)=O)CC2)cc(OC)c1	130%[56.9 µM]	.	.	.	.
O=C(Nc1cc([N+](=O)[O-])ccc1O)c1cccc(C(=O)Nc2cc([N+](=O)[O-])ccc2O)c1	-31%	-6%	-14%	14%	-35*
N#Cc1cccc(C(=O)Nc2ccc(Cl)c(C(F)(F)F)c2)c1	.	.	.	.	-18
c1ccc(SCc2nc(-c3ccccn3)no2)cc1	8%	-10%[57.5 µM]	7.1µM*	?	-12
COc1ccc(C)c2sc(=NC(=O)c3ccc(C(C)=O)cc3)n(C)c12	2%	-23%	0.79µM*	14%	-13
C(=N\N1CCN(c2ccccn2)CC1)/c1ccco1	-5%	-4%	53%	1%	-6
S=c1sc(SCc2ccccc2)c(SCc2ccccc2)s1	.	.	.	.	11
O=C1CC(c2ccsc2)c2ncn(-c3ccccc3)c2N1 (configuration not stated)	.	.	.	.	67
CCc1cc(C(=O)c2ccc(OC)cc2)c(N)s1	-42%	i	-28%	17%	0
Cc1occc1-c1nnc(SC(C(=O)Nc2cccc(C(F)(F)F)c2)c2ccccc2)o1 (configuration not stated)	.	.	.	.	1
O=C(COC(=O)C1CCN(c2ccc(C(F)(F)F)cn2)CC1)Nc1ccc(C(F)(F)F)cc1	.	.	.	.	3
Cc1ccc(NC(=O)Nc2ccc3c(c2)CCC3)cc1	-1%	-5%	4µM*	9%	-5
Cc1nc(Cc2nn3c(-c4ccccc4)nnc3s2)cs1	.	.	.	.	5
O=c1[nH]c(CSc2nnc(-c3ccccc3F)n2C2CC2)nc2ccc(Cl)cc12	.	.	.	.	3
Nc1nc(SCc2ccccc2)c2ncn(C3CCCO3)c2n1 (configuration not stated)	-13%	i	8.9µM*	.	-2
O=C(Nc1ccc2c(c1)OCO2)N1CCN(c2ccccc2Cl)CC1	-1%	-8%	10µM*	20%	14
CC(NC(=O)Cn1nc(-c2ccc(F)cc2)oc1=O)c1ccc2c(c1)CCCC2 (configuration not stated)	.	.	.	.	-1
SMILES	RGS4 inh	PTHR1 agonist	BRCA1 expr up	p53 reactivation	LDHA block
c1ccc(SCc2nc3ccccc3s2)nc1	-20%	-21%	3.2µM*	?	1
Clc1ccccc1COc1ccc(CNCc2cccnc2)cc1	.	.	.	.	1
Cc1cccc(Cc2cnc(NC(=O)c3nn(C)c(=O)c4ccccc34)s2)c1	.	.	.	.	9
O=C(Nc1ccccc1Cl)c1ccc2ccccc2n1	.	.	.	.	12
C=CCN1N=C(/C=C/c2ccc(C)cc2)CCC1=O	15%	-2%	11µM*	6%	-4
CCN(CC(=O)Nc1ccc2c(c1)OCCO2)C(=O)c1ccc(Cl)cc1Cl	2%	-54%	1.8µM*	?	-9
COc1cccc(OCc2cc(C(=O)NCCc3cccc(C)n3)no2)c1	-3%	i	0%	0%	-4
CC1CCN(c2ccc(C(=O)NCc3cccs3)cn2)CC1	9%	i	14µM*	?	-2
CCc1ccc(NC(=O)c2ccccc2Br)cc1	15%	-17%	3.2µM*	25%	-6
NS(=O)(=O)c1ccc(O)c(NC(=O)c2ccc([N+](=O)[O-])cc2)c1	-27%	-8%	10%	14%	-57*
COc1ccc(NC(=O)c2c(NC(=O)CCC(=O)O)sc3c2CCC(C(C)(C)C)C3)cc1 (configuration not stated)	.	.	.	.	-30*
COc1ccc(Nc2ncnc3ccccc23)c(OC)c1	?	-34%[57.5 µM]	5%	23%	3
COc1ccc(-n2nc(C(=O)NCC(=O)N3CCCCCC3)c3ccccc3c2=O)c(OC)c1	-13%	i	11µM*	?	-2
Cc1ccc(NC(=O)c2ccco2)c([N+](=O)[O-])c1	?	-11%	7.9µM*	21%	-8
COc1ccc(-n2nc(C(=O)NCC(=O)N3CCCCC3)c3ccccc3c2=O)c(OC)c1	34%	i	13µM*	?	-10
Cc1ccc(Cn2c(NCCc3ccc(F)cc3)nc3c2c(=O)n(C)c(=O)n3C)cc1	.	.	.	.	1
COc1cc(/C=C2\S/C(=N/S(=O)(=O)c3ccc(C)cc3)NC2=O)c([N+](=O)[O-])cc1OC	-15%	i	-3%[1.84 µM]	8%	0
CCCSc1nc2c(cnn2-c2ccccc2)c(=O)n1N	7%	-24%	0%	?	-7
O=CC1=Cc2c(ccc3ccccc23)OC1	.	.	.	.	17
COc1ccc(OCCN(C)C(=O)c2cccc3c(=O)c(C)c(-c4ccccc4)oc23)cc1	.	.	.	.	-8
O=C(O)c1ccccc1Nc1ccccc1C(=O)O	22%	14%[57.5 µM]	4%	-4%	-8
CCn1c(SCC(=O)c2ccc(Cl)s2)nnc1-c1ccc(OC)cc1	.	.	.	.	4
O=C(Nc1ccc(SC(F)F)cc1)c1ccc(F)cc1	-8%	-37%	3.2µM*	-1%	-6
O=C(/C=C/c1cccc2c1OCCCO2)c1cccnc1	.	.	.	.	6
CCOc1ccc2nc(SCC(=O)N(C)C)[nH]c2c1	-2%	-47%[57.5 µM]	10µM*	?	-5
SMILES	RGS4 inh	PTHR1 agonist	BRCA1 expr up	p53 reactivation	LDHA block
Cc1ccc2nc(SCC(=O)N3CCOCC3)[nH]c2c1	-7%	-18%[57.5 µM]	?	?	-7
COC(=O)C(Cc1ccc(OC(=O)c2ccccc2C)cc1)N1Cc2ccccc2C1=O (configuration not stated)	-15%	-14%	?	?	1
CC(=O)c1sc(NC(=O)Cc2c(F)cccc2Cl)nc1C	8%	i	2%	9%	-9
CCCCNC(=O)CN1CCN(Cc2ccc3cc(OC)ccc3c2)CC1	2%	i	-3%	0%	-33*
CC(=O)c1cccc(N/C=C\C(=O)c2ccc(C)cc2)c1	0%	-21%	?	35µM*	-1
C(=N\N1CCN(c2ccccn2)CC1)/c1ccccn1	-3%	-5%	11µM*	9%	-10
Cc1ccc(-c2nc3ccc(Br)cn3c2Cc2cccc(F)c2)cc1	.	-95%	3.2µM*	.	0
C=CCn1c(SCC(=O)NCCCC)nc2scc(-c3ccco3)c2c1=O	?	i	-35%	-9%	1
CC(CN1CCOCC1)OC(=O)c1ccc2c(c1)OCCO2 (configuration not stated)	-17%	-3%[57.5 µM]	7.9µM*	?	-3
Cc1cccc(-c2noc(-c3ccoc3C)n2)c1	9%	-3%	-7%	8%	1

Screens (PubChem)
